PubChem BioAssay (NCATS)
Where “and” joins values, the source holds several entries; their conditions need not be identical. Identical values can stand only once. Results filed as inconclusive are left out. Values without a mark were called inactive. Calls of active or inactive are those of the source. Unless noted, calls come from the whole dose curve; as a rule, active = well fitted curve in either direction with a large enough effect (not every such curve was filed as active); inconclusive = small, poorly fitted or top-dose-only effect, or another doubt; inactive = flat fitted curve, though single readings scatter.

Assay: Cell Viability - HepG2 (AID 433; calls by dose curve;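 note: potency is the fitted concentration of half-maximal effect; cells exposed to compound for 40 hours; potency for ATP loss meaning cytotoxicity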)
Conditions: qHTS
Outline: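 ATP luminescence (CellTiter-Glo) after 40 h compound exposure, 37 °C, HepG2, 1500 cells/well, complete medium. Normalized: DMSO = basal, 100 uM tamoxifen = 100% inhibition. AC50 via standard Hill equation.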
Work on `CCCCOC(=O)c1ccc(N)cc1` yielded a Potency greater than 92 µM.
Compound `Nc1ccc(S(=O)(=O)c2ccc(N)cc2)cc1` has a Potency greater than 92 µM.
For `CC(=O)NS(=O)(=O)c1ccc(N)cc1`, the Potency was greater than 92 µM.
In the case of `Cc1cc(C)nc(NS(=O)(=O)c2ccc(N)cc2)n1`, the Potency is reported as greater than 92 µM.

Assay: Cell Viability - MRC5 (AID 434; calls by dose curve;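 note: potency is the fitted concentration of half-maximal effect; cells exposed to compound for 40 hours at 37 °C; potency reflects cytotoxicity seen as loss of intracellular ATP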)
Conditions: MRC5 lung fibroblast viability, qHTS
Outline: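 qHTS cytotoxicity in human lung fibroblast MRC5 cells; 40 hr treatment, 37 °C; cellular ATP by luciferase luminescence; DMSO = 0%, 100 uM tamoxifen = 100% inhibition; Hill-fit AC50.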
In the case of `CCCCOC(=O)c1ccc(N)cc1`, the Potency is reported as greater than 92 µM.
Compound `Nc1ccc(S(=O)(=O)c2ccc(N)cc2)cc1` has a Potency greater than 92 µM.
`CC(=O)NS(=O)(=O)c1ccc(N)cc1` gave a Potency greater than 92 µM.
`Cc1cc(C)nc(NS(=O)(=O)c2ccc(N)cc2)n1` showed a Potency greater than 92 µM.

Assay: Cell Viability - SK-N-SH (AID 435; calls by dose curve; note: potency is the fitted concentration of half-maximal effect)
Conditions: SK-N-SH neuroblastoma cell viability qHTS
Outline: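 CellTiter-Glo ATP luminescence, 20 min RT read; cells pre-plated 5 hr, compound 40 hr at 37 °C, 1500 cells/well, complete medium. Normalized DMSO = 0, 100 uM tamoxifen = 100% inhibition; Hill-fit AC50.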
With `CCCCOC(=O)c1ccc(N)cc1` the Potency was greater than 92 µM.
For `Nc1ccc(S(=O)(=O)c2ccc(N)cc2)cc1`, the Potency was greater than 92 µM.
For `CC(=O)NS(=O)(=O)c1ccc(N)cc1`, the Potency was greater than 92 µM.
Work on `Cc1cc(C)nc(NS(=O)(=O)c2ccc(N)cc2)n1` yielded a Potency greater than 92 µM.

Assay: NFAT Signaling Pathway (AID 444);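 note: carbachol stimulus at about its EC50 of 1 µM final; % is set by controls: 0 for no effect and ±100 for the full control effect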
Conditions: Jurkat NFAT-bla M1, carbachol, beta-lactamase ratio, 5 h; at 17.2 µM (top of the series) unless noted
Outline: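 Read-out: CCF4 FRET ratio (460 nm/530 nm) after 1 h RT dye loading, used for %activity and AC50 from titration series. Cells: Jurkat NFAT-β-lactamase/M1 line, treated with compound plus 1 uM carbachol for 5 h, 37 °C.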
Compound `Cc1c(NC(C)C)c(=O)n(-c2ccccc2)n1C` has an activity change, negative = inhibition of -8.51%.
With `NCc1ccc(S(N)(=O)=O)cc1` the activity change, negative = inhibition was -1.12% and 9.4%.
`Cc1ncc(CO)c(CN)c1O` showed an activity change, negative = inhibition of -0.448% [at 7.69 µM].
With `CCCCC1(COC(=O)CCC(=O)O)C(=O)N(c2ccccc2)N(c2ccccc2)C1=O` the activity change, negative = inhibition was 11.7%.
Compound `CCc1cccc(CC)c1NC(=O)CN(CC(=O)O)CC(=O)O` has an activity change, negative = inhibition of -2.21%.
With `NC(=O)CC[C@@H](N)C(=O)O` the activity change, negative = inhibition was 0.712% [at 38 µM].
Compound `CN/C(=C\[N+](=O)[O-])NCCSCc1csc(CN(C)C)n1` has an activity change, negative = inhibition of -2.1%.
In the case of `C[C@@H]1CCC[C@H](C)N1`, the activity change, negative = inhibition is reported as -5.56%.
For `O=C(O)c1ccccc1OP(=O)(O)O`, the activity change, negative = inhibition was -20.2%.
With `CCN(CC)CCOC(=O)C(c1ccccc1)c1ccccc1` the activity change, negative = inhibition was -79.3% (active).
Compound `Cn1c(=O)c2c(ncn2CCO)n(C)c1=O` has an activity change, negative = inhibition of -0.574%.
In the case of `CC(C)=CCC/C(C)=C/CO`, the activity change, negative = inhibition is reported as 4.14% [at 7.69 µM].
For `O=C(Cn1ccnc1[N+](=O)[O-])NCCO`, the activity change, negative = inhibition was -5.19%.
For `CCOC(=O)[C@H](CCc1ccccc1)N[C@@H](C)C(=O)N1CCC[C@H]1C(=O)O`, the activity change, negative = inhibition was 0.851%.
`Cc1cccc(Nc2ccccc2C(=O)O)c1C` gave an activity change, negative = inhibition of -4.97%.
`O=C(O)COC(=O)Cc1ccccc1Nc1c(Cl)cccc1Cl` gave an activity change, negative = inhibition of -7.48%.
`Cc1c(NC(=O)c2cccnc2)c(=O)n(-c2ccccc2)n1C` showed an activity change, negative = inhibition of -13.6%.
In the case of `Cc1cc(NC(=O)C2=C(O)c3ccccc3S(=O)(=O)N2C)no1`, the activity change, negative = inhibition is reported as -5.7% and 4.09%.
Compound `O=C(O)c1ccccc1C(=O)Nc1ccc(S(=O)(=O)Nc2nccs2)cc1` has an activity change, negative = inhibition of 11.2%.
For `O=S1(=O)OC(c2ccc(O)cc2)(c2ccc(O)cc2)c2ccccc21`, the activity change, negative = inhibition was 14.9% [at 7.69 µM].
For `COc1ccc2cc(CCC(C)=O)ccc2c1`, the activity change, negative = inhibition was -1.6%.
`CC(=O)SC[C@@H](Cc1ccccc1)C(=O)NCC(=O)OCc1ccccc1` gave an activity change, negative = inhibition of -12%.
In the case of `CCCCOC(=O)c1ccc(N)cc1`, the activity change, negative = inhibition is reported as -8.04%.
In the case of `Cn1c([N+](=O)[O-])cnc1COC(N)=O`, the activity change, negative = inhibition is reported as -6.16% and -23.1%.
With `Nc1ccc(S(=O)(=O)c2ccc(N)cc2)cc1` the activity change, negative = inhibition was -0.066% and 13.8%.
For `NC(N)=NS(=O)(=O)c1ccc(N)cc1`, the activity change, negative = inhibition was -6.04% and -19.4%.
In the case of `CC(=O)NS(=O)(=O)c1ccc(N)cc1`, the activity change, negative = inhibition is reported as -1.44% and -25.8%.
For `Cc1cc(C)nc(NS(=O)(=O)c2ccc(N)cc2)n1`, the activity change, negative = inhibition was -2.6%.
